High-throughput results deposited in PubChem BioAssay by several laboratories.
A selection: hits, their analogues and other compounds. The true share with any hit is near 3.3%.
SMARCA2 activ – SMARCA2 (BRM) function activators, primary screen, cell-based, luminescence, high throughput | AID 652017, 2013 | activation, % at 9.1 µM | MG213 cells, MMTV-luciferase reporter, dexamethasone, overnight | hit rate 1% among 370,000; in the data active = activation above about 7.8%
esBAF inh – Bmi1 luciferase reporter increase in mESCs, primary screen, esBAF inhibitor project, mouse ES cells, Bmi1 luciferase knock-in, single point; 24 h; 100% = twice the neutral-well signal; reporter increase, % at 12.5 µM; hit rate 2% among 350,000; in the data active = activation above about 40%;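 note: a rise in the Bmi1 reporter signal indicates esBAF inhibition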
Gli-Sufu antag – Gli-Sufu pathway antagonists, primary screen, luciferase luminescence, Sufu-KO-LIGHT cells, uHTS. Sufu-KO-LIGHT fibroblasts, Gli luciferase reporter luminescence. inhibition, % at 5 µM. hit rate 0.74% among 340,000;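 active = inhibition above about 55%, limit read from the data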
Jurkat NFkB inh – inhibitors of induced NF-kB luciferase reporter, primary screen, TCR NF-kB activation inhibitor project, cell-based, luminescence, uHTS; Jurkat, PMA/ionomycin-induced NF-kB luciferase reporter; inhibition, % at 4 µM; hit rate 0.53% among 330,000; AID 435003, 2010; in the data active = inhibition above about 50%
697 NFkB inh – inhibitors of PMA/ionomycin-induced NF-kB reporter, 697 cells, primary screen, B-cell NF-kB inhibitor project, cell-based, luminescence, uHTS; 697 B-cell NF-kB luciferase reporter, 16 h; inhibition, % at 4 µM; hit rate 0.33% among 330,000; AID 435022, 2010; in the data active = inhibition above about 35%
697 NFkB conf – PMA/ionomycin-induced NF-kB reporter inhibitors, 697 retest, confirmation, B-cell NF-kB inhibitor project, cell-based, luminescence, single concentration. shares compounds with 697 NFkB inh. 697 B-cell NF-kB luciferase, 16 h. inhibition, % at 4 µM. hit rate 35% among 2,000; in the data active = inhibition mostly above about 28%, no sharp cut-off; inactive = mostly below about 22%
Large screens that a line does not name were inactive (follow-up assays come after a bar, where shown).

CCNC(=O)C[C@@H]1CC[C@@H]2[C@H](COC[C@@H](O)CN2C(=O)c2ccccn2)O1	none (no result: SMARCA2 activ, Gli-Sufu antag, Jurkat NFkB inh, 697 NFkB inh)
COc1ccc(OC)c(NC(=O)c2[nH]c(C)c(C(C)=O)c2C)c1	697 NFkB inh 35.9 | 697 NFkB conf 33.5
C/C(=N/Nc1ncc(Br)cn1)c1ccc(Br)cc1	none
O=C(CCNC(=O)c1ccc(Br)cc1)NC1CCCc2ccccc21 (stereo not given)	none | 697 NFkB conf inactive
C[C@H]1CN([C@@H](C)CO)C(=O)c2c(c3ccccc3n2C)-c2ccccc2CO[C@H]1CN(C)C(=O)CCN(C)C	none (no result: SMARCA2 activ, Gli-Sufu antag, Jurkat NFkB inh, 697 NFkB inh)
C[C@H]1CN([C@@H](C)CO)C(=O)c2cc(C3=CCCC3)cnc2O[C@@H]1CN(C)C(=O)Nc1ccccc1	none (no result: SMARCA2 activ, Gli-Sufu antag, Jurkat NFkB inh, 697 NFkB inh)
C[C@@H]1CN([C@@H](C)CO)S(=O)(=O)c2ccc(C#C[C@@H](C)O)cc2O[C@H]1CN(C)CC1CCCC1	none (no result: SMARCA2 activ, Gli-Sufu antag, Jurkat NFkB inh, 697 NFkB inh)
C/C(=N\Nc1ccc(C(=O)O)cc1)c1ccc(Cl)s1	esBAF inh 67.0 | 697 NFkB conf inactive
C[C@H](CO)N1C[C@H](C)[C@@H](CN(C)Cc2ccc(Oc3ccccc3)cc2)Oc2ncc(-c3ccncc3)cc2C1=O	none (no result: SMARCA2 activ, Gli-Sufu antag, Jurkat NFkB inh, 697 NFkB inh)
O=C(Nc1ncccc1O)c1ccc(S(=O)(=O)Nc2ccccc2)cc1	none | 697 NFkB conf inactive
O=C(CN1CCN(c2nc(-c3ccccc3)cs2)CC1)Nc1ccc2c(c1)OCO2	none
O=C(Nc1ccc(F)cc1)N[C@@H]1CC[C@@H](CCNC(=O)c2cc(Cl)cc(Cl)c2)O[C@@H]1CO	none (no result: SMARCA2 activ, Gli-Sufu antag, Jurkat NFkB inh, 697 NFkB inh)
C[C@@H]1CN([C@@H](C)CO)C(=O)c2cc(Br)cnc2O[C@H]1CN(C)Cc1ccncc1	none (no result: SMARCA2 activ, Gli-Sufu antag, Jurkat NFkB inh, 697 NFkB inh)
CCN(CC)CCOC(=O)c1ccc(NC(=O)CCCN2C(=O)S/C(=C/c3ccc(OC)cc3)C2=S)cc1	697 NFkB inh 52.3 (no result: SMARCA2 activ) | 697 NFkB conf 60.2
CNC[C@@H]1OCCCC[C@H](C)Oc2ccc(NC(=O)NC3CCCCC3)cc2C(=O)N([C@H](C)CO)C[C@@H]1C	none (no result: SMARCA2 activ, Gli-Sufu antag, Jurkat NFkB inh, 697 NFkB inh)
O=C(Nc1nc2nc(-c3ccccc3)cc(-c3ccccc3)n2n1)c1ccco1	697 NFkB inh 46.8 | 697 NFkB conf 30.4
O=C(CSc1nnc(C2CC2)n1C1CC1)c1ccc(F)c(F)c1	none
CCOC(=O)c1ccc2nc(NC(=O)c3ccco3)sc2c1	none | 697 NFkB conf inactive
COc1cc(/C=N/n2cnnc2)ccc1OCCOc1ccccc1	none
COc1ccc(NC(=O)C/C(C)=N/NC(=O)c2cnccn2)c(OC)c1	none
Nc1nc2ccc(Cl)cc2c2nc(-c3ccco3)nn12	697 NFkB inh 35.9 (no result: SMARCA2 activ, esBAF inh, Gli-Sufu antag) | 697 NFkB conf 28.4
Cc1c(CCC(=O)O)c(=O)oc2cc3oc4c(c3cc12)CCCC4	697 NFkB inh 40 | 697 NFkB conf 35
CCN(CC)c1ccc(/C=N\NC(=O)c2cccc3cc[nH]c23)cc1	none
Cc1[nH]c2ccccc2c1/C=N/Nc1nc(Nc2ccc(F)cc2)nc(N2CCOCC2)n1	697 NFkB inh 48.4 | 697 NFkB conf 59.6
O=C(OCC(O)CO)c1ccccc1Nc1ccnc2cc(Cl)ccc12 (stereo not given)	697 NFkB inh 41 | 697 NFkB conf inactive
O=[N+]([O-])c1ccc(Nc2ccc(F)cc2)nc1	none (no result: esBAF inh, Jurkat NFkB inh, 697 NFkB inh)
O=C(O)CCC(=O)c1ccc2c(c1)CCCC2	697 NFkB inh 35 (no result: Gli-Sufu antag) | 697 NFkB conf inactive
COc1ccc(-c2ccc(OC)c([C@H]3[C@H]4C=CC[C@@H](C)[C@@H]4C(=O)N3Cc3ccccc3)c2)cc1C	697 NFkB inh 42 | 697 NFkB conf 51
CCCN1CCN(C(=O)CCCn2c(C)c3cnn(-c4ccccc4)c(=O)c3c2C)CC1	none
CNC(=S)N/N=C/c1cn(CCOc2ccccc2OC)c2ccccc12	697 NFkB inh 35.3 (no result: esBAF inh) | 697 NFkB conf inactive
O=C(Nc1scc(-c2ccccc2)c1C(=O)O)c1ccc(F)cc1	none
Cc1ccc(C2(c3ccc(C)cc3)CC2C(=O)Nc2ccc([N+](=O)[O-])cc2O)cc1 (stereo not given)	697 NFkB inh 97.3 | 697 NFkB conf 96.8
CCN(Cc1ccccc1)c1ccccc1	none (no result: Jurkat NFkB inh, 697 NFkB inh)
Cc1noc(C)c1S(=O)(=O)Nc1ccc2c(c1)C(=O)N([C@@H](C)CO)C[C@H](C)[C@@H](CN(C)C(=O)Nc1ccc3c(c1)OCO3)OCCCC[C@H](C)O2	none (no result: SMARCA2 activ, Gli-Sufu antag, Jurkat NFkB inh, 697 NFkB inh)
O=C(CSc1ncn[nH]1)Nc1ccc(Cl)c(Cl)c1	697 NFkB inh 35.2 (no result: esBAF inh) | 697 NFkB conf inactive
CCOC(=O)N1CCC(NC(=O)c2cc3c(-c4ccc(OC)c(OC)c4)nn(C)c3s2)CC1	697 NFkB inh 41 | 697 NFkB conf inactive
CN1C(=O)c2cc(NC(=O)C3CCCCC3)ccc2OC[C@@H]2O[C@@H](CC(=O)NCc3ccccc3F)CC[C@@H]21	none (no result: SMARCA2 activ, Gli-Sufu antag, Jurkat NFkB inh, 697 NFkB inh)
Cc1cc2c(C)c(C)c(=O)[nH]c2cc1N	697 NFkB inh 36 (no result: esBAF inh) | 697 NFkB conf inactive
CCSc1nnc(NC(=O)c2cccnc2)s1	none (no result: esBAF inh)
Cc1ccc(C(=O)Nc2sc3c(c2C(=O)O)CCCC3)o1	none (no result: esBAF inh)
CO[C@@H]1CN(C)C(=O)c2cc(NS(=O)(=O)c3ccccc3F)ccc2OC[C@H](C)NC[C@H]1C	none (no result: SMARCA2 activ, Gli-Sufu antag, Jurkat NFkB inh, 697 NFkB inh)
CC(=C/c1ccco1)/C=N/NC(=O)CSc1nnc(SCc2ccc(C)cc2)s1	697 NFkB inh 52 (no result: esBAF inh) | 697 NFkB conf 50
CC(C)c1[nH]nc2c1C(c1ccco1)C(C#N)=C(N)O2 (stereo not given)	697 NFkB inh 48.7 (no result: esBAF inh) | 697 NFkB conf 29.7
CO[C@H]1CN(C)C(=O)c2ccc(NS(=O)(=O)CC(F)(F)F)cc2OC[C@H](C)N(CC2CCCCC2)C[C@H]1C	none (no result: SMARCA2 activ, Gli-Sufu antag, Jurkat NFkB inh, 697 NFkB inh)
C[C@@H]1CN([C@H](C)CO)C(=O)c2cc(NC(=O)C3CCCCC3)ccc2O[C@@H](C)CCCCO[C@@H]1CN(C)S(=O)(=O)c1cccs1	none (no result: SMARCA2 activ, Gli-Sufu antag, Jurkat NFkB inh, 697 NFkB inh)
Cc1cccc(Cn2nc(C(C)(C)C)cc2C(=O)Nc2ccc(F)cc2)c1	none (no result: esBAF inh) | 697 NFkB conf inactive
COc1ccc(C(=O)Nc2cc(C(=O)c3ccccc3)c(C)oc2=O)cc1	none
C/C=C/c1ccc2c(c1)O[C@@H](CN(C)C(=O)CC)[C@@H](C)CN([C@H](C)CO)S2(=O)=O	none (no result: SMARCA2 activ, Gli-Sufu antag, Jurkat NFkB inh, 697 NFkB inh)
C/C=C/c1ccc2c(c1)O[C@H](CN(C)Cc1ccc(C(=O)O)cc1)[C@H](C)CN([C@H](C)CO)S2(=O)=O	none (no result: SMARCA2 activ, Gli-Sufu antag, Jurkat NFkB inh, 697 NFkB inh)
O=C(Nc1nc(-c2ccccc2)cs1)c1ccccc1NS(=O)(=O)c1ccc(F)cc1	697 NFkB inh 47.0 (no result: esBAF inh) | 697 NFkB conf 52.3
COc1cc2c(cc1C1NC(=S)NC(C)=C1C(N)=O)CCCC2 (stereo not given)	697 NFkB inh 42.6 (no result: esBAF inh) | 697 NFkB conf inactive
Cc1ccc(NC(=O)[C@H](Cc2c[nH]c3ccccc23)NC(=O)[C@@H]2Cc3ccccc3CN2)c(C)c1	none | 697 NFkB conf inactive
S=C(Nc1ccc(-c2nc3ccccc3[nH]2)cc1)Nc1cccnc1	none | 697 NFkB conf inactive
COc1ccc(CN(C)C[C@H]2Oc3ccc(NS(=O)(=O)c4cccs4)cc3CC(=O)N([C@@H](C)CO)C[C@@H]2C)cc1	none (no result: SMARCA2 activ, Gli-Sufu antag, Jurkat NFkB inh, 697 NFkB inh)
